Results as given in PubChem BioAssay (NCATS).
Records with an inconclusive call do not appear. A call without a number means that no potency is given here. Activity calls are given as the source filed them. Calls follow the shape of the dose curve; as a rule, active = well fitted inhibition curve with a large enough effect; inconclusive = small, poorly fitted or top-dose-only effect; inactive = no such curve, though single readings can be large or run the other way.

molecular target: Retinaldehyde dehydrogenase 3 (Homo sapiens) (UniProt P47895); test: qHTS for Inhibitors of the Aldehyde Dehydrogenase Family (ALDH1A3) Primary screen (AID 2061315); conditions: ALDH inhibition qHTS; series mostly up to 56 µM
Potency is read from the fitted curve at half-maximal effect.

| Structure (SMILES) | Potency |
| --- | --- |
| Clc1cccc(COc2cncc(N3CCNCC3)n2)c1 | inactive |
| CCNC(=O)OC1CCN(c2nncc3cc(OC)c(OC)cc23)CC1 | inactive |
| N[C@H]1Cc2ccccc2N(O)C1=O | inactive |
| COc1cc(CC2COC(c3ccc(OC4OC(CO)C(O)C(O)C4O)c(OC)c3)C2CO)ccc1O (stereo not given) | 8.91 µM (active) |
| N#Cc1ccc(C(=O)N2CCC3(CC2)N=C(N)c2c(F)ccc(F)c2N3)cn1 | inactive |
| Cc1onc(-c2c(Cl)cccc2Cl)c1C(=O)N[C@@H]1C(=O)N2[C@@H]1SC(C)(C)[C@@H]2C(=O)O | inactive |
| Cc1cc(Cl)ccc1COc1ccnn1-c1cc(C(=O)O)ccn1 | inactive |
| CCN(CC)CCOCCOC(=O)C(CC)(CC)c1ccccc1 | inactive |
| O=c1[nH]c2cccc(N3CCN(Cc4ccc(-c5ccccc5)cc4)CC3)c2o1 | inactive |
| N#Cc1ccc(-c2cnc3[nH]cc(NC(=O)c4cccnc4)c3c2)cc1 | inactive |
| CC/C=C\[C@H](O)[C@H](O)C1=C(C)C(=O)[C@]2(O1)C(=O)N[C@@](O)(C(=O)c1ccccc1)[C@@H]2O | inactive |
| NC(N)=NCCC[C@H](NC(=O)c1sccc1NS(=O)(=O)c1cccc2nsnc12)C(=O)O | inactive |
| Cc1cn(C[C@H](N)C(=O)O)c(=O)n(Cc2ccsc2C(=O)O)c1=O | inactive |
| C[S+](CC[C@H](N)C(=O)[O-])C[C@H]1O[C@@H](n2cnc3c(N)ncnc32)[C@H](O)[C@@H]1O (stereo not given in full) | inactive |
| COc1cccc(OC)c1C(=O)N[C@@H]1C(=O)N2[C@@H]1SC(C)(C)[C@@H]2C(=O)O | inactive |
